Source: PubChem BioAssay (NCI)
The panel holds about 83,000 compounds, 20% with a hit somewhere; the sample as a whole holds those more often.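 Cell lines were cultured in 96-well plates, exposed to a single compound concentration, and assessed for percent growth 48 hours later.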 A number with no mark means an inactive call. Activity calls are given as the source filed them. Rule for the calls: active = growth percent below 10; inactive = the rest.

What was measured:
Experiment in all cases: NCI-60 one-dose screen, 48 h (100 = growth as untreated, 0 = no growth, -100 = all killed)
Details in all cases: 10 µM
DU-145 prostate = test system: DU-145 prostate
K-562 leukemia = test system: K-562 leukemia
MDA-MB-231 breast = test system: MDA-MB-231 breast
RXF 393 renal = test system: RXF 393 renal
SF-268 CNS = test system: SF-268 CNS
SF-295 CNS = test system: SF-295 CNS
SF-539 CNS = test system: SF-539 CNS
UACC-257 melanoma = test system: UACC-257 melanoma
M14 melanoma = test system: M14 melanoma
HCT-15 colon = test system: HCT-15 colon
HT29 colon = test system: HT29 colon
SNB-75 CNS = test system: SNB-75 CNS
SNB-19 CNS = test system: SNB-19 CNS
PC-3 prostate = test system: PC-3 prostate
SK-MEL-5 melanoma = test system: SK-MEL-5 melanoma
UACC-62 melanoma = test system: UACC-62 melanoma
LOX IMVI melanoma = test system: LOX IMVI melanoma
SK-MEL-28 melanoma = test system: SK-MEL-28 melanoma
U251 CNS = test system: U251 CNS

Compound | growth (DU-145 prostate) | growth (K-562 leukemia) | growth (MDA-MB-231 breast) | growth (RXF 393 renal) | growth (SF-268 CNS) | growth (SF-295 CNS) | growth (SF-539 CNS) | growth (UACC-257 melanoma) | growth (M14 melanoma) | growth (HCT-15 colon) | growth (HT29 colon) | growth (SNB-75 CNS) | growth (SNB-19 CNS) [%] | growth (PC-3 prostate) | growth (SK-MEL-5 melanoma) | growth (UACC-62 melanoma) | growth (LOX IMVI melanoma) | growth (SK-MEL-28 melanoma) | growth (U251 CNS)
O=C1NC(=O)c2c(CCCSc3nc4ccccc4c(=O)n3CCc3ccccc3)cccc21 | 111% | 89.7% | 65.8% | 92.8% | 91.2% | 44.9% | 65.7% | 105% | 98.1% | 96% | 90.3% | 82.8% | 94.8 | 88.9% | 95.8% | 90% | 81.8% | 105% | –
S=C1N(c2ccccc2)CN(C2CCCCC2)CN1c1ccccc1 | 107% | 101% | 98.2% | 109% | 118% | – | 88.1% | 2.41% (active) | 100% | 95.3% | 99.5% | 90.1% | 95.3 | 84% | – | 97.7% | 95.6% | 104% | 98.5%
Cc1ccc(C2NC(=S)N3C(c4ccc(C)cc4)NC(=S)N23)cc1 (stereo not drawn) | 18.7% | 5.27% (active) | 59.4% | – | 37.6% | 6.72% (active) | 13.9% | -22.5% (active) | -26.5% (active) | 29.5% | 17.8% | 127% | 44.5 | 34.4% | 17.1% | 34.6% | 51.4% | 58.7% | 28.3%
Nc1ncc(-c2cnn(C3CCNCC3)c2)cc1-c1nc2ccccc2o1 | 15.2% | -60% (active) | 27.1% | -29.5% (active) | -0.542% (active) | 94.5% | -33.8% (active) | -82% (active) | -88.7% (active) | 12.4% | -4.71% (active) | 13.2% | 35.8 | – | 26.9% | – | -80.6% (active) | -86.8% (active) | 13.1%
CSc1nc2c(c(=O)n1C)CN(Cc1ccccc1)C(=O)CN2 | 109% | 85.2% | 96.8% | 75.2% | 104% | 103% | 91.1% | 86.9% | 88.6% | 85.7% | 110% | 76.9% | 97.6 | – | 101% | 83.6% | 92.1% | 102% | 94%
Cc1nn(-c2ccccc2)c2nc(Cl)c(C=O)c(-c3ccccc3)c12 | 101% | 77.3% | 96.5% | 105% | 90.2% | – | – | 98.3% | 111% | 94.8% | 56.7% | 106% | 95.6 | 77.4% | 87.1% | 79.4% | 86.9% | 107% | 92.8%
C[n+]1c2ccccc2nc2ccccc21 | -59.4% (active) | 25.5% | -2.35% (active) | 24.3% | 20.7% | 23.4% | 29.1% | – | -55.7% (active) | 21.3% | 21.2% | 22.8% | – | 7.71% (active) | 3.8% (active) | -34.3% (active) | -36.5% (active) | -2.36% (active) | 4.11% (active)
O=C(c1ccccc1)N(C(=O)c1ccccc1)N1CCCC1 | 113% | 101% | 117% | 110% | 98.7% | 104% | 99.9% | – | 102% | 107% | 102% | 87.3% | 107 | 88.4% | 98.4% | 85.8% | 90.9% | 114% | –
COc1cc(-c2ccc[nH]2)[nH]c1/C=C1\N=C(C)C(C(=O)NC(C)C)=C1C | 21.2% | 1.73% (active) | -9.67% (active) | 47.6% | 44.4% | 40.2% | 18.9% | 23.3% | -1.65% (active) | 8.9% (active) | – | -13.7% (active) | 74.5 | – | -88.4% (active) | -33.5% (active) | -62.6% (active) | 44% | 31.4%
COc1cc(-c2ccc(N=Nc3ccc4c(S(=O)(=O)O)ccc(N)c4c3O)c(OC)c2)ccc1N=Nc1ccc2c(S(=O)(=O)O)ccc(N)c2c1O | 122% | 121% | 106% | 93.3% | 102% | – | 102% | 109% | 107% | 110% | 105% | 70.9% | 110 | 98.7% | 105% | 111% | 102% | 103% | 107%
COc1cc(C2CC(c3ccc4c(c3)OCO4)=NN2c2ccccc2)cc(OC)c1OC (stereo not drawn) | 107% | 48.8% | 82.2% | 106% | 83.6% | 91.2% | – | 90.3% | 91.6% | 81% | – | 58.8% | 84.8 | 92.6% | 86% | 76.7% | 89.4% | 99.7% | 38.9%
CCN(CC)CCCC(C)Nc1c2ccc(Cl)cc2nc2ccc(OC)cc12 (stereo not drawn) | 16.1% | 0.665% (active) | 19.8% | -16.1% (active) | 30.4% | 26.8% | – | -89.3% (active) | -73.1% (active) | 14.2% | -30.3% (active) | 16.3% | 35.4 | 35% | – | – | -48.1% (active) | -57.6% (active) | 11.4%
Cc1ccc(NC(=O)N2CCCCC2)cc1[N+](=O)[O-] | 108% | 106% | 95.5% | 106% | 81.1% | – | 92.6% | -0.113% (active) | 90.8% | 96% | 103% | 90.5% | 98.4 | 76.6% | 103% | 86.7% | 97% | 105% | 101%
Clc1ccc(Cc2ccncc2)cc1 | 114% | 111% | 99.5% | 110% | 96.2% | 112% | – | 104% | 109% | 104% | – | 89.8% | 98.9 | 103% | 104% | 95.3% | 97.9% | 112% | 113%
Cc1cc(NC(=O)c2ccc(C)c(Nc3nccc(-c4cccnc4)n3)c2)cc(-n2cnc(C)c2)c1 | 32.3% | -36.2% (active) | 18.5% | -3.26% (active) | 73.3% | -13.4% (active) | 21.1% | 87% | 30.9% | 58.6% | -18.6% (active) | -14% (active) | 66.6 | 61.4% | 65.7% | 44.6% | 2.11% (active) | 41.5% | –
COc1cc(N)c2ncccc2c1SC | 104% | 122% | 95.1% | 121% | 91.2% | 109% | 114% | 98.3% | 104% | 112% | – | 91% | 99 | 101% | 107% | 110% | 93.1% | 106% | 102%
COc1ccc(-c2nc(-c3nc4ccc(C)cc4[nH]3)cc3c2[nH]c2ccccc23)cc1 | 41.4% | 17% | 15.8% | 27.9% | 50.3% | 25.5% | 50.2% | 69.6% | 31.5% | 29.7% | 30% | – | 84.1 | 43.8% | 35.6% | 21% | 25.8% | 71.7% | 34.8%
CC(=O)Nc1ccc(S(=O)(=O)N/N=C(\C)c2ccc(C)cc2C)cc1 | 112% | 94.9% | 113% | 129% | 104% | – | 98.3% | 95.1% | 106% | 100% | 105% | 77.4% | 101 | 99.9% | – | 107% | 106% | 108% | 104%
